A selection: hits, their analogues and other compounds. The true share with any hit is near 3.9%.
HIF-2a block – blocks HIF-2a reporter activity; 786-0 RCC cells HIF-2a reporter, luciferase luminescence, overnight; inhibition, % at 18.8 µM; 360,000 compounds, 0.72% hits; AID 624352;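 active means inhibition of the luminescence signal of 40% or more relative to plate controls, in a single-dose primary screen at 18.75 µM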
aSyn UTR inh – MLPCN primary screen, SNCA 5' untranslated region. inhibition, % (tested at 7.5 µM). alpha-synuclein 5'UTR reporter, inhibitor activity. 300,000 compounds, 0.82% hits; in the data active means inhibition above about 60%;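 further: H4 neuroglioblastoma cells stably carrying SNCA 5'UTR luciferase fusion; 0% = DMSO wells and 100% = positive control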
TROY NFkB inh – TROY signaling inhibition; Q293 LMP1-TROYcd NF-kB luciferase reporter, 4 h; 360,000 compounds, 0.98% hits; inhibition, % at 10 µM;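 active means compounds whose plate-normalised and pattern-corrected inhibition of the luciferase reporter signal at the single screening dose is 50% or more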
TWEAK-Fn14 inh – TWEAK-Fn14 signaling inhibition | TWEAK-stimulated Fn14 reporter cells, luciferase luminescence, 8 h | inhibition, % at 10 µM | 360,000 compounds, 2% hits; in the data active means inhibition above about 50%
C8 TRAIL sens – caspase-8 TRAIL sensitization | AID 624354 | inhibition (viability loss, TRAIL sensitization), % at 10 µM | NB7+C8 cells + TRAIL, ATPlite viability luminescence | 360,000 compounds, 1% hits;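 active means compounds causing at least 50% loss of cell viability in the single-dose screen, relative to plate controls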
HSP90 inh – HSP90 refolding inhibition in rabbit reticulocyte lysate; luciferase refolding luminescence, 3 h; inhibition, % at 5.6 µM; 290,000 compounds, 0.91% hits;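 active means inhibition above the screen-wide mean plus 3 SD, computed separately per campaign, cut at about 16% in these data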;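 further: 0% = DMSO wells and 100% = 60 µM geldanamycin wells; inhibitors lower the luminescence because luciferase stays unfolded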
HSP90 confirm – confirmation of HSP90 inhibitors | shares compounds with HSP90 inh | rabbit reticulocyte lysate, luciferase refolding luminescence, 3 h | inhibition, % at 5.9 µM | AID 1846 | 2,300 compounds, 64% hits; in the data active means inhibition above about 18%;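 further: 0% = vehicle wells and 100% = reference inhibitor wells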
luciferase ctr – blocks native firefly luciferase in HSP90 counter-screen; shares compounds with HSP90 inh; purified native firefly luciferase, luminescence; inhibition, % at 5.9 µM; 2,300 compounds, 48% hits; AID 1847;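 active means inhibition above the mean inhibition of all tested sample wells plus 3 SD, cut at about 10% in these data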;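 further: 0% = DMSO with luciferase and 100% = wells lacking luciferase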
Target sequence (P08659 whole entry, looked up): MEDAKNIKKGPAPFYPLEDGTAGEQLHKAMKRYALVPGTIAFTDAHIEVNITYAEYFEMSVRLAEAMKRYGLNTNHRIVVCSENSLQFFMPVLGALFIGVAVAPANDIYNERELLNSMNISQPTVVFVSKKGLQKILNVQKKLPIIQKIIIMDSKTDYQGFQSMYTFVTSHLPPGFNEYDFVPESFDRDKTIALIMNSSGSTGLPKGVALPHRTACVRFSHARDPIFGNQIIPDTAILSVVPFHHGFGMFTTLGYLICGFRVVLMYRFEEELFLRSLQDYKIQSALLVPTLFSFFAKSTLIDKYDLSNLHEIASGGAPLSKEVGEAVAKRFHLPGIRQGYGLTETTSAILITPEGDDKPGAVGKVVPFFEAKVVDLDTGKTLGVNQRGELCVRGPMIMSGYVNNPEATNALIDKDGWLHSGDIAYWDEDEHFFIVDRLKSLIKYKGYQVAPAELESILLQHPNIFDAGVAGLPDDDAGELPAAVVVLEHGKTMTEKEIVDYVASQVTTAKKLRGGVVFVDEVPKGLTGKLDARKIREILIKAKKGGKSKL
The depositor's hits bear a star; . = not tested or not shown.

SMILES | HIF-2a block | aSyn UTR inh | TROY NFkB inh | TWEAK-Fn14 inh | C8 TRAIL sens | HSP90 inh | HSP90 confirm | luciferase ctr
CN(C)c1ccc(/C=c2\sc3n(c2=O)CCCN=3)cc1 | -9 | 24 | 14 | 29 | 62* | 18* | 65* | 52*
O=[N+]([O-])c1ccccc1NC(=S)N/N=C/c1ccc(O)c(O)c1 | -192 | -54 | 66* | 66* | -14 | 43* | 2 | -21
COCCN(C(=O)CCC(=O)Nc1ccccn1)C(C(=O)NC(C)C)c1ccc(Cl)cc1 (stereo not drawn) | 14 | 5 | -4 | 16 | -3 | 84* | 1 | -4
O=C(O)c1cc(-c2ccccc2)nc2ccccc12 | -1 | -2 | -10 | 19 | 1 | 5 | . | .
CC(C)(C)c1ccc(OCCCC(=O)Nc2nnc(C3CC3)s2)cc1 | 1 | . | -12 | 27 | -3 | . | . | .
COc1cc(/C=N/Nc2ccc(Cl)c(C(=O)O)c2)ccc1OC(=O)c1ccccc1F | -4 | -2 | -46 | -11 | -20 | 54* | 80* | -28
Cc1ccc2nc(NC(=O)c3cccs3)sc2c1 | -82 | . | 23 | 78* | 61* | 19* | 40* | 38*
Cc1ccc(C(=O)NC2CCCCCCC2)c(Cl)c1 | -30 | 44 | 40 | 75* | 61* | 42* | 63* | 53*
CC(C)(C)c1ccc(C(=O)NCCC(=O)NCc2ccc(F)cc2)cc1 | -4 | . | 16 | 17 | 7 | . | . | .
NS(=O)(=O)c1c(Sc2ccccc2C(=O)O)ccc2ccccc12 | -78 | -42 | -9 | 54* | 4 | 23* | 20* | -17
N#Cc1cc2c(nc1SCC(=O)N1CCOCC1)CCCCC2 | -34 | -65 | 81* | 95* | 19 | 54* | 1 | -5
CC1(C(=O)NCc2ccccc2)CN(S(C)(=O)=O)CC(=O)N1Cc1cccc(C(F)(F)F)c1 (stereo not drawn) | -4 | . | . | . | -2 | . | . | .
CC(C)C[C@H]1CNC(=O)C(=O)N1C[C@@H]1CCCN1C[C@H](Cc1ccccc1)N1C[C@H](Cc2ccccc2)N(CCc2ccccc2)C(=O)C1=O | -9 | . | 1 | 10 | -7 | . | . | .
Cc1sc2nc3c4ccccc4c(NCc4ccco4)nn3c(=O)c2c1C | -264 | . | -30 | 64* | 8 | 79* | 6 | -17
CCOC(=O)c1c(N)sc(C(=O)Nc2ccc3c(c2)OCO3)c1C | 23 | 50 | 42 | 79* | 78* | 41* | 69* | 59*
OC(c1ccccc1)c1nc(-c2ccc(F)c(Cl)c2)cs1 (stereo not drawn) | -129 | . | -40 | -10 | -12 | . | . | .
Cc1cc(C(=O)CSc2nnc3ccccn23)c(C)n1-c1ccccc1 | 84* | 102* | 79* | 101* | 53* | 62* | 86* | 79*
CN(C)c1ccc(C=C2SC(=S)N(Cc3ccco3)C2=O)cc1 | -41 | . | -29 | -26 | 2 | . | . | .
CCN(C(=O)COC(=O)c1c(NC(C)=O)sc(C)c1C)c1c(N)n(Cc2ccccc2)c(=O)[nH]c1=O | 6 | . | 6 | -6 | 28 | . | . | .
Cn1cccc1/C=N/N1CCN(Cc2ccccc2Cl)CC1 | -12 | 2 | -16 | 3 | -7 | 2 | . | .
O=C(CSc1nc(-c2ccccc2)nc2ccccc12)Nc1nccs1 | 29 | 30 | 4 | -19 | -7 | 22* | 6 | 2
COC(=O)c1ccc(Nc2nc3ccc(C)cc3n3cnnc23)cc1 | -45 | -98 | 4 | 41 | -7 | 38* | 42* | 10*
O=C(Nc1cccc(-c2nc3ncccc3o2)c1)c1sc2ccccc2c1Cl | -9 | -33 | -22 | -38 | -8 | 20* | -6 | -16
O=C(Nc1cccc(C(F)(F)F)c1)C1Cc2c(-c3ccccc3)ccnc2O1 (stereo not drawn) | 1 | . | 14 | 20 | -3 | . | . | .
C[C@H]1Cn2cnc(C(=O)NCc3ccc(CNC(=O)OC(C)(C)C)cc3)c2C(=O)N1 | 3 | . | -1 | -18 | 18 | . | . | .
SMILES | HIF-2a block | aSyn UTR inh | TROY NFkB inh | TWEAK-Fn14 inh | C8 TRAIL sens | HSP90 inh | HSP90 confirm | luciferase ctr
Cc1cc(C(=O)COC(=O)c2ccccc2NCCO)c(C)n1CC1CCCO1 (stereo not drawn) | -22 | -34 | 40 | 62* | 42 | 53* | 23* | -8
NC(=O)CSc1nc2ccccc2c(=O)n1Cc1ccco1 | -1 | 5 | 3 | 3 | 3 | -2 | . | .
Cc1ccc(NC(=O)C2CCN(c3ncnc4c3nc3n4CCCCC3)CC2)nc1 | 1 | -1 | 21 | -4 | 0 | 34* | -10 | -22
CN(C)C(=S)Oc1ccccc1C1SCCS1 | -12 | . | -8 | 7 | -7 | . | . | .
CCOc1ccc(N2C(=O)CC(NCCNc3ccc([N+](=O)[O-])cn3)C2=O)cc1 (stereo not drawn) | 7 | -2 | 0 | 7 | -3 | 24* | -8 | -10
CN(Cc1ccccc1)C(=O)c1cccc(NC(=O)C2CCCN(C(=O)OC(C)(C)C)C2)c1 (stereo not drawn) | 5 | . | 18 | -5 | 4 | . | . | .
Cc1cc(N2CCC(C)CC2)n2ncc(-c3ccccc3)c2n1 | -24 | -52 | 84* | 83* | 25 | 45* | 59* | 56*
Cc1cccc(N(CC(=O)NCc2ccco2)C(=O)CCC(=O)Nc2nccs2)c1C | 11 | 3 | -45 | 1 | -15 | 3 | . | .
Cc1ccccc1OCC(=O)N/N=C/c1cc2ccccc2nc1Cl | -44 | -55 | 18 | 25 | 4 | 1 | . | .
O=C(N/N=C/c1ccc(N2CCOCC2)cc1)c1ccccn1 | -154 | -103 | -18 | 7 | 37 | 26* | 14 | 1
Cc1cc(N2CCOCC2)n2ncc(-c3ccc(Cl)cc3)c2n1 | -102 | . | 79* | 82* | 21 | 35* | 48* | 55*
CC(=O)c1c(C)nn(-c2ccccc2)c1C | 23 | -14 | -4 | 3 | -2 | -1 | . | .
CC(Oc1cc2oc(=O)cc(-c3ccccc3)c2cc1Cl)C(=O)NCC1CCC(C(=O)O)CC1 (stereo not drawn) | 3 | 24 | 4 | 6 | 3 | -2 | . | .
c1ccc(OCc2nc3ccccc3s2)cc1 | -202 | -123 | -37 | -4 | 10 | 17* | 25* | 8
O=C1CC(c2ccc3c(c2)OCO3)Sc2nc3ccccc3n21 (stereo not drawn) | -36 | -160 | 84* | 89* | 31 | 47* | 72* | 69*
COCC(C)n1c(C)cc(C(=O)Cn2nc(C(=O)O)c3ccccc3c2=O)c1C (stereo not drawn) | -36 | -42 | 44 | 44 | 6 | 42* | 52* | -11
CCCCN1C(=O)C(CC(=O)NC2CCCCC2)CC(C(=O)N2CCCCCC2)=C1C (stereo not drawn) | 9 | . | 6 | 6 | -10 | . | . | .
